Several values for one entry are separate records, joined by “and”; a condition that tells them apart may be missing. Identical values can stand only once. Inconclusive results are not listed. A number with no mark means an inactive call. Activity calls are given as the source filed them. Calls come from the whole dose curve; as a rule, active = well fitted inhibition curve with a large enough effect; inconclusive = small, poorly fitted or top-dose-only effect; inactive = no such curve, though single readings can be large or run the other way. Where a SMILES comes first, the peptide text is derived from it. The star is where a group is joined. Hexanoyl = CCCCCC(=O)*; PhAc = O=C(Cc1ccccc1)*
Assay: Primary qHTS for inhibitors of nuclear receptor binding SET domain protein 2 (NSD2) in an RCH-ACV wild type WT cells (2C) (AID 1645877); note: nearly all actives have a fitted effect of over 70% in size
Settings: RCH-ACV (leukaemia line) NSD2 WT (2C) viability, CellTiter-Glo, 72 h; series mostly up to 44.9 µM; activity change, negative = cell killing: at the top concentration
% is set by controls: 0 for no effect and ±100 for the full control effect; potency is the fitted concentration of half-maximal effect.

SMILES	activity change, negative = cell killing [%]	outcome	Potency
O=C(O)Cn1nnc(-c2ccc(CN(CCCCOc3ccc(CN4CCCC4)cc3)CCc3ccccc3)cc2)n1	-8.41	–	–
c1ccc2c(Nc3nnc(-c4ccncc4)s3)cccc2c1	-16.4	–	–
CCCCCC(=O)N1CCC[C@H]1C(=O)N[C@@H](Cc1ccc(O)cc1)C(=O)OC (Hexanoyl-Pro-Tyr-OMe)	-34.7	–	–
CCNC(=O)C1CC(F)(c2ccc(CN3CCCC3)c(F)c2)C1 (stereo unspecified)	–	inactive	–
CC(C)c1c(NC(=O)Nc2ccc(Cl)cc2)c(=O)n(-c2ccccc2)n1C	-22.2	–	–
COc1cc(Nc2nc3c(s2)CCCC3c2ccccc2)ccc1-n1cnc(C)c1 (stereo unspecified)	–	inactive [at 9.23 µM]	–
FC(F)(F)Oc1ccc(-c2ccc3nnc(C(F)(F)F)n3c2)cc1	-2.25	–	–
O=C(Nc1ccc(N2CCC(C(=O)N3CCOCC3)CC2)cc1)c1cnc(Oc2ccccc2)nc1	–	inactive	–
COc1ccc(NC(=O)c2ccc(-c3ccc(C(N)=O)cc3C)cc2)cc1N1CCN(C)CC1	–	–	14.5 µM (active)
Cc1ccc(-c2c(-c3nn(C)c4ncnc(N5CCC(N6CCCCC6)C5)c34)cnn2C)cc1 (stereo unspecified)	1.64	–	–
CC(CNS(=O)(=O)C(C)C)c1ccc(-c2ccc(C#N)cc2)cc1 (stereo unspecified)	–	–	8.17 µM (active)
COc1cccc(C(=O)NCCNc2nc3cc(C)cc(C)c3cc2C#N)c1	-21.7	–	–
COc1cnc(-n2cnc(C)n2)c2[nH]cc(C(=O)C(=O)N3CCN(C(=O)c4ccccc4)CC3)c12	–	inactive	–
COc1ccc(N2CCN(CCCNC(=O)Cn3c(=O)c4cccn4c4c(C)ccnc43)CC2)cc1	-0.908	–	–
CCCN(CCN1CCN(c2ccccc2OC)CC1)C1CCc2ncsc2C1 (stereo unspecified)	-16.8	–	–
Cc1[nH]c2ccccc2c1CC(=O)N[C@@H](Cc1ccccc1)C(=O)N(C)c1ccccc1	-19.7	–	–
NC1=NC2(c3cc(NC(=O)c4ccc(F)cn4)ccc3F)COCC2CS1 (stereo unspecified)	-24.5	–	–
Cc1ncc(NC(=O)c2ccc(CN3CCN(C)CC3)c(C(F)(F)F)c2)cc1Nc1nccc(-c2cccnc2)n1	–	–	8.17 µM (active) and 5.9 µM (active)
Cc1cc(CNC(=O)c2cc(C(=O)NCc3ccc(F)c(C)c3)ncn2)ccc1F	–	inactive	–
O=C(c1ccc(Cl)c([N+](=O)[O-])c1)N1CCN(c2ccccc2F)CC1	–	–	16.3 µM (active)
CCOC(=O)CNC(=O)[C@@H]1CCCN1C(=O)Cc1ccccc1 (PhAc-Pro-Gly-OEt)	-14.1	–	–
Cc1ccc(Nc2nnc(-c3ccc([N+](=O)[O-])cc3)o2)cc1Cl	-8.38	–	–
CCc1nn(CCO)c(CC)c1Oc1cc(C#N)cc(C#N)c1	-5.81	–	–
Fc1ccc(-c2c3cccc(C(F)(F)F)c3nn2Cc2ccc(F)cc2Cl)cc1	–	inactive	–
FC(F)(F)c1nnc2c(Sc3ccccc3)nc3ccc(Cl)cc3n12	–	–	3.65 µM (active)
COc1ccnc2[nH]cc(C(=O)C(=O)N3CCN(C(=O)c4ccccc4)CC3C)c12 (stereo unspecified)	-14.5	–	–

Source: PubChem BioAssay (NCATS)
